From PubChem BioAssay
“And” between values parts separate entries of the source, which are not always exact repeats. Identical values can stand only once. The source made the active and inactive calls.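 The calls were made as follows, unless noted: active = inhibition at or above 50% relative to wild type and mutant plate controls; inactive = inhibition below 50%.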

Tests used:
[1] = inhibitors of TNFa-induced NFkB p65 translocation, primary screen, imaging, HUVEC, MLSMR starter and 10KST1 sets (AID 438;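 active = inhibition above 20% together with a positive visual image hit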;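 also: compound added about 3h40 before a 20 min TNFalpha stimulation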;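 as to inhibition: signal is the nuclear over cytoplasmic p65 intensity ratio per well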); details: HUVEC TNFa-induced p65 nuclear translocation; cell count: measured here: nuclei count (cytotoxicity indicator), at 2.08 µM; inhibition: at 2 µM, stronger effect = higher value, 0% TNFa-plus-vehicle, 100% no-TNFa wells
[2] = inhibitors of mutant huntingtin aggregation, primary screen, imaging, exon1htt(103Q)mCFP cells, high-content imaging (AID 483;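 active = visual image review flags a hit and inhibition of aggregation exceeds 20%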;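 also: compound exposure lasted 3 days before fixation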;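 as to nuclei count: percent of the per-plate median nuclei count of sample wells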); details: exon1htt(103Q)mCFP cell line, aggregate imaging, at 2 µM; inhibition of aggregation: stronger effect = higher value; nuclei count: measured here: cell count, toxicity
[3] = inhibitors of E-selectin induction by TNFa, primary screen, imaging, HUVEC, immunofluorescence, MLSMR starter and 10KST1 sets (AID 487;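 active = visually confirmed hit in the image check and inhibition above 20%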;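 as to inhibition: signal is fraction of cell area covered by stained E-selectin grains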;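 as to nuclei count: 100% = median nuclei count of all wells on the same plate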); details: HUVEC TNFalpha-induced E-selectin immunofluorescence imaging, at 2 µM; inhibition: stronger effect = higher value; nuclei count: measured here: cell number, toxicity
[4] = DUSP6 inhibitors restoring Erk phosphorylation by chemical complementation, primary imaging in DUSP6-transfected HeLa (AID 609;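 active = compounds giving at least 50% inhibition in the cell-based MKP-3 phosphatase rescue imaging test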;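 as to inhibition: phospho-Erk level distribution per well compared with pooled transfected vehicle control wells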); details: HeLa MKP-3 transfected, phospho-Erk imaging KS statistic, at 10 µM, cells stimulated with TPA for 15 min
[5] = molecular target: Dual specificity protein phosphatase 6 (Homo sapiens) (UniProt Q16828); test: as above; details: HeLa MKP-3 transfected, phospho-Erk imaging KS statistic; at 10 µM; stronger effect = higher value; cells stimulated with TPA for 15 min
[6] = molecular target: Voltage-gated potassium channel subunit beta-2 (Rattus norvegicus) (UniProt P62483); test: KvBeta enzyme negative modulators, primary screen, biochemical, NADPH fluorescence (AID 622;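 active = fluorescence slope higher than the sample average by over 3 SD, cut at about -0.22 in these data, passing the limit was not always enough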;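 also: slope of raw intensity against log time taken from 70 to 1610 s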); details: recombinant KvBeta, 4-cyanobenzaldehyde reduction, at 10 µM, stronger effect = higher value
[7] = molecular target: Voltage-gated potassium channel subunit beta-2 (Rattus norvegicus) (UniProt P62483); test: KvBeta positive modulators, primary screen, biochemical, NADPH fluorescence (AID 623;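 active = NADPH fluorescence slope more negative than the mean of all samples by about 3 SD, 99.7% confidence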;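 also: fluorescence intensity change per second fitted from 20 to 320 s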); details: Recombinant KvBeta, NADPH fluorescence decrease slope, 10 min; at 10 µM; stronger effect = lower value
[8] = molecular target: Alpha-2C adrenergic receptor (Homo sapiens) (UniProt P18825); test: modulators of alpha2C/GIRK thallium flux, primary screen, cell-based, HEK293 alpha2C/GIRK1/2 (AID 624;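 active = fluorescence slope after compound addition differing from the mean of all screened samples at 99.7% confidence, in either direction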;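 also: slope of fluorescence ratio to pre-addition baseline per second over 15 to 24 s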); details: thallium flux BTC fluorescence, at 10 µM, actives lie on both sides
[9] = inhibitors of larval lipid processing in zebrafish, primary screen, whole organism, PED6 fluorescence, gall bladder and intestine (AID 686;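 active = a full or partial loss of lipid-probe fluorescence in the fish gall bladder, intestine or both, judged by eye; inactive = no fluorescence loss, or compound toxic to the fish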;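 also: larvae 5 to 7 days old with five fish per well; signal comes from phospholipase A2 cleavage of quenched PED6 carried via bile; overnight exposure to compound and PED6 before scoring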); details: Zebrafish larvae PED6 lipid processing, fluorescence scoring; screened at 20 µM (by protocol)
[10] = inhibitors of Chlamydomonas gravitaxis, primary screen, whole organism, Chlamydomonas reinhardtii, WT vs cilia-less mutant, absorbance, 96-well (AID 463189); details: OD600 absorbance, 2 days, at 10 µM, stronger effect = higher value;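 also: 0% = wild type cc124 cells in DMSO and 100% = ciliumless bld1 mutant cells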
[11] = inhibitors of Sendai virus-induced IRF3 signaling, primary screen, TLR/RLR signaling modifier project, cell-based, Sendai virus stimulus, luciferase, 10K MLSCN set (AID 602276;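 active = inhibition at or above 50% at 10 µM; inactive = inhibition below 50%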;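 also: firefly luciferase from ISG56 promoter only with Renilla not read in this screen; 0% = Sendai virus plus DMSO and 100% = medium plus DMSO without virus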); details: HEK293 RL24 IRF3 luciferase reporter, at 10 µM, stronger effect = higher value
[12] = inhibitors of poly I:C-induced TLR3 signaling, primary screen, cell-based, poly I:C stimulus, luciferase, 10K MLSCN set (AID 602277;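 active = inhibition of the reporter signal at or above 50%; inactive = inhibition below 50%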); details: HEK293-TLR3 RL24 IRF3 luciferase reporter, at 10 µM, stronger effect = higher value
[13] = molecular target: Muscarinic acetylcholine receptor M4 (Homo sapiens) (UniProt P08173); test: compounds altering M4/GIRK thallium flux, either direction, primary screen, M4 allosteric agonist project, cell-based, HEK293 M4/GIRK, BTC-AM (AID 625;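 active = fluorescence slope after compound addition differing from the mean of all tested samples at 99.7% confidence, mostly higher but some lower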;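 also: thallium influx through GIRK channels coupled to M4 in HEK293 cells with BTC-AM dye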); details: at 10 µM, actives lie on both sides
[14] = measured here: cell density z-score
[15] = measured here: nuclear c-Myc green intensity z-score
[16] = measured here: nuclear pErk red intensity z-score, stronger effect = higher value

Voltage-gated potassium channel subunit beta-2 (Rattus norvegicus), sequence (P62483 whole entry, looked up): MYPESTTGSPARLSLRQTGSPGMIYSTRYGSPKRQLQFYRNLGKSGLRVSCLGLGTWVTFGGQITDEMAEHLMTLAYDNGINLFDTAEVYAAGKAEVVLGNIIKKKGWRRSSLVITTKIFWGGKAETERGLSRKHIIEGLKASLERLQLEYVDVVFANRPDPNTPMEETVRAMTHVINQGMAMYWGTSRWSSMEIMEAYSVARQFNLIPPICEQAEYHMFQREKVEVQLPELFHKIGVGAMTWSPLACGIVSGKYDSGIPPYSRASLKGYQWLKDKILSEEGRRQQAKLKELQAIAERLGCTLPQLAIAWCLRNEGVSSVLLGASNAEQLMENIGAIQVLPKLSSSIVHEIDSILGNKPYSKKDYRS
Alpha-2C adrenergic receptor (Homo sapiens), sequence (P18825 whole entry, looked up): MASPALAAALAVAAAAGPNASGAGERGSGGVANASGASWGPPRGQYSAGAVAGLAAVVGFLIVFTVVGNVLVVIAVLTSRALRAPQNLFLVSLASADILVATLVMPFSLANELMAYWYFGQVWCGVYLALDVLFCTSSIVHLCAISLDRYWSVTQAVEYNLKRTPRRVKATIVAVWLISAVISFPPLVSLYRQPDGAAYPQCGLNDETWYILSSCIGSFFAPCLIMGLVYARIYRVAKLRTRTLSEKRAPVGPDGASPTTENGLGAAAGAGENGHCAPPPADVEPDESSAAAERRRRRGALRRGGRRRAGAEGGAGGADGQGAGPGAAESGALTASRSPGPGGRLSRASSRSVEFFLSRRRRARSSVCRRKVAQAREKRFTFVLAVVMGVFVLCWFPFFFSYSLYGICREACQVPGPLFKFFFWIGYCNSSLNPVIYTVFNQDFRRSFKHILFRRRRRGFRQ
Dual specificity protein phosphatase 6 (Homo sapiens), sequence (Q16828 whole entry, looked up): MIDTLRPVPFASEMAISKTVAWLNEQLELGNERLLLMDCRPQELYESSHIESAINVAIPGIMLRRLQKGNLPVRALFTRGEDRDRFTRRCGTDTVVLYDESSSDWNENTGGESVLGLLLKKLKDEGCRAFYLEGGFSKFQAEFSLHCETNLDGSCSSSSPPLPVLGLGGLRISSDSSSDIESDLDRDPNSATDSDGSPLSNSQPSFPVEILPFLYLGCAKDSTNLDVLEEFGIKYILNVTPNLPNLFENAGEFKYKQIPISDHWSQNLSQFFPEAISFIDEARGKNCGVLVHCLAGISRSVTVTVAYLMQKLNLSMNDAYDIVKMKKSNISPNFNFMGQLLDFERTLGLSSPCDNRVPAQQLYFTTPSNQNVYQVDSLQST
Muscarinic acetylcholine receptor M4 (Homo sapiens), sequence (P08173 whole entry, looked up): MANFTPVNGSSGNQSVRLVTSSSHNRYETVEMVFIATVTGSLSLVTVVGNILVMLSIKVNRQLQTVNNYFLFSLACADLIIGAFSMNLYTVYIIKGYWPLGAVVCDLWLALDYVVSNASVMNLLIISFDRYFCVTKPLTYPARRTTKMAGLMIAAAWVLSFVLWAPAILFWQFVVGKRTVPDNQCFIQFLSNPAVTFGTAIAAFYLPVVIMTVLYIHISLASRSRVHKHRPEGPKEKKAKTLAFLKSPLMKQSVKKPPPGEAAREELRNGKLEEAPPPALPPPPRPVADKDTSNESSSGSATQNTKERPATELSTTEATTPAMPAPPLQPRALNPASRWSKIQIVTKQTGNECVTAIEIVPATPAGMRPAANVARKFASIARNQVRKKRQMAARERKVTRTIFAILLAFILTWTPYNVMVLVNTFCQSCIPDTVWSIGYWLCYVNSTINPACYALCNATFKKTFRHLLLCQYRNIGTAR

| SMILES | cell count [1] | inhibition [1] | inhibition of aggregation [2] | nuclei count [2] | inhibition [3] | nuclei count [3] | z-score [4, 14] | z-score [4, 15] | z-score [4, 16] | inhibition [5] | fluorescence slope [6] | NADPH fluorescence slope [7] | slope [8] | outcome [9] | inhibition [10] | inhibition [11] | inhibition [12] | fluorescence slope [13] |
| --- | --- | --- | --- | --- | --- | --- | --- | --- | --- | --- | --- | --- | --- | --- | --- | --- | --- | --- |
| CC(=O)OCC(=O)[C@@]12OC(C)(C)O[C@@H]1C[C@H]1[C@@H]3C[C@H](F)C4=CC(=O)C=C[C@]4(C)[C@@]3(F)[C@@H](O)C[C@@]12C | 518 | -0.9% (inactive) | 2% (inactive) | 53.2% | -73.2% (inactive) | 104% | -0.49 | -0.238 | -0.0296 | -2.46% (inactive) | -0.449 (inactive) | -7.8e-05 (inactive) | 0.00478 (inactive) | inactive | -12.6% (inactive) | 5.9% (inactive) | 40.3% (inactive) | – |
| COc1cccc(C2C(C(=O)c3cc4ccccc4o3)=C(O)C(=O)N2CCN(C)C)c1OC (stereo not given) | 516 | -3.4% (inactive) | 31% (inactive) | 87.3% | -49.8% (inactive) | 124% | 0.445 | -1.47 | -1.27 | 22.7% (inactive) | -0.492 (inactive) | -4.6e-05 (inactive) | 0.0034 (inactive) | inactive | 20.6% (inactive) | 9.6% (inactive) | 6.82% (inactive) | 0.00523 (inactive) |
| COc1ccc(C2=Nn3c(nnc3-c3ccccc3)SC2)cc1OC | 523 | -5.5% (inactive) | -6.6% (inactive) | 92.4% | -126% (inactive) | 132% | -0.336 | 0.955 | 0.104 | -11.5% (inactive) | -0.413 (inactive) | -0.000132 (inactive) | 0.00597 (inactive) | inactive | 2.7% (inactive) | 25% (inactive) | 40.2% (inactive) | – |
| c1ccc(CN(CC2=NCCN2)c2ccccc2)cc1 | 455 and 493 | 0% (inactive) and 19.7% (inactive) | 9.9% (inactive) and 6.3% (inactive) | 97.2% and 85% | -8.6% (inactive) and -65.1% (inactive) | 98.7% and 128% | 0.164 and -0.173 | 0.692 and 0.37 | -0.518 and 0.488 | 8% (inactive) and 13.3% (inactive) | -0.512 (inactive) and -0.523 (inactive) | -3e-05 (inactive) and -2.5e-05 (inactive) | 0.00381 (inactive) and 0.00497 (inactive) | inactive | -11.5% (inactive) and 25.6% (inactive) | -7.89% (inactive) and 7.92% (inactive) | 0.563% (inactive) and 36.8% (inactive) | – |
| COc1ccc(Cl)cc1C(=O)NCCc1ccc(S(=O)(=O)NC(=O)NC2CCCCC2)cc1 | 517 | -3.1% (inactive) | -17.2% (inactive) | 105% | 48.6% (inactive) | 80.7% | 0.545 | -1.59 | -0.882 | 5.79% (inactive) | -0.462 (inactive) | -5.3e-05 (inactive) | 0.00532 (inactive) | inactive | 3.54% (inactive) and -10.9% (inactive) | 19.2% (inactive) | 42.8% (inactive) | – |
| Cc1cc(C)n(-c2nnc(C)n2/N=C/c2ccco2)n1 | 609 | -8.3% (inactive) | -21.9% (inactive) | 106% | -232% (inactive) | 159% | 1.68 | -0.585 | 0.108 | 20.2% (inactive) | -0.501 (inactive) | -5.1e-05 (inactive) | 0.00494 (inactive) | inactive | 17.4% (inactive) | 17.4% (inactive) | 24% (inactive) | – |
| COCCOC(=O)C1=C(C)NC(C)=C(C(=O)OC(C)C)C1c1cccc([N+](=O)[O-])c1 (stereo not given) | 617 | -5.1% (inactive) | -29.1% (inactive) | 98.9% | -38.8% (inactive) | 122% | -0.996 | 0.882 | -0.963 | 32.3% (inactive) | -0.534 (inactive) | 2.5e-05 (inactive) | 0.00348 (inactive) | inactive | 10.2% (inactive) and -3.02% (inactive) | 19.6% (inactive) | 25.9% (inactive) | – |
| CC(C)C[C@H](NC(=O)[C@@H]1O[C@H]1C(=O)O)C(=O)NCCCCN=C(N)N | 565 | 1.2% (inactive) | 14.2% (inactive) | 93.3% | -70.2% (inactive) | 120% | 0.0952 | -0.437 | 0.847 | 3.45% (inactive) | -0.492 (inactive) | -4.3e-05 (inactive) | 0.00515 (inactive) | inactive | 9.72% (inactive) | 13.8% (inactive) | 45.3% (inactive) | – |
| CC[C@]1(O)CC2CN(CCc3c([nH]c4ccccc34)[C@@](C(=O)OC)(c3cc4c(cc3OC)N(C=O)[C@H]3[C@@](O)(C(=O)OC)[C@H](OC(C)=O)[C@]5(CC)C=CCN6CC[C@]43[C@@H]65)C2)C1 (stereo not given in full) | 496 | 31.7% (active) | -69.9% (inactive) | 1.5% | -122% (inactive) | 76.8% | 0.276 | -0.499 | 1.19 | 27.9% (inactive) | -0.439 (inactive) | -3.8e-07 (inactive) | 0.00563 (inactive) | inactive | -2.94% (inactive) | 32.7% (inactive) | 85.7% (active) | – |
| Cc1ccccc1C(OCCN(C)C)c1ccccc1 (stereo not given) | 644 | -4.5% (inactive) | -3% (inactive) | 89% | -41.9% (inactive) | 103% | -0.367 | -1.7 | 0.158 | -0.828% (inactive) | -0.48 (inactive) | -2.2e-05 (inactive) | 0.00302 (inactive) | inactive | 24.9% (inactive) and 29.3% (inactive) | 22.3% (inactive) | 42.3% (inactive) | – |
| CC(=O)OCC(=O)[C@@]1(OC(C)=O)[C@@H](C)C[C@H]2[C@@H]3C[C@H](F)C4=CC(=O)C=C[C@]4(C)[C@@]3(F)[C@@H](O)C[C@@]21C | 659 | -5.5% (inactive) | -7.2% (inactive) | 68.3% | -71.2% (inactive) | 116% | 1.64 | -1.42 | -1.55 | 29.1% (inactive) | -0.482 (inactive) | -7.3e-05 (inactive) | 0.00497 (inactive) | inactive | 3.31% (inactive) | 4.93% (inactive) | 44.4% (inactive) | – |
| CC1(C)Cc2c(c(N3CCOCC3)nc3sc(C#N)c(N)c23)CS1 | 626 | -0.4% (inactive) | -6.4% (inactive) | 114% | -68.9% (inactive) | 120% | -0.238 | -0.405 | 0.382 | 5.42% (inactive) | -0.0293 (active) | -1.7e-06 (inactive) | 0.00535 (inactive) | inactive | 21.2% (inactive) | -2.57% (inactive) | 16.1% (inactive) | – |
